Inconclusive results are not listed. Where a call stands in place of a potency, no number is given. The source made the active and inactive calls. The call rests on the fitted dose curve; in most records, active means well fitted cell-killing curve with a large enough effect; inconclusive means small, poorly fitted or top-dose-only effect; inactive means flat fitted curve, though single readings scatter.
Assay: Quantitative highthroughput screen to assess conditional lethalithy of NOMO1 cells grown in RPMI1640 with dialyzed fetal bovine serum (RPMI+ds) (AID 1963877); further: nearly all actives have a fitted effect of over 30% in size
Settings: NOMO1 in RPMI+dialyzed FBS viability, ATP luminescence, 48 h; series mostly up to 45.8 µM
From the text: Assay Provider: Jason Cantor Ph.D.
Department of Biochemistry
University of Wisconsin-Madison, Madison, WI, USA
Chemical screening studies have identified drug sensitivities across hundreds of cancer cell lines but most putative therapeutics fail to translate. Discovery and development of drug candidates in models that more accurately reflect nutrient levels in human blood is a major challenge. Here we performed high-throughput screens in conventional versus Human Plasma-Like Medium (HPLM) to identify compounds that were "missed" when screening using the artificial culture condition. Sets of conditional anticancer compounds spanned phases of clinical development and included non-oncology drugs were assessed. […] We also traced conditional phenotypes for several chemotherapeutics to availability of HPLM-specific metabolites and confirmed others for compounds whose reported targets are encoded by nonessential genes. Our findings establish generalizable strategies for exploiting conditional lethality in HPLM to reveal therapeutic candidates and mechanisms of action in cancer cells.
Described herein are the results of each viability screens against three cell lines: NOMO1 (an acute myeloid leukemia cell line); P12-Ichikawa (a T-cell acute lymphoblastic leukemia); and SEM (a B-cell ALL). Each assay was screened using 3 different cell culture media: homemade human plasma-Like medium with 10% dialyzed fetal bovine serum (HPLM+ds); RPMI1640 with 10% untreated FBS and 5mM glucose (RPMI+s); and RPMI1640 with 10% dialyzed fetal bovine serum and 5 mM glucose (RPMI+ds).
PROTOCOL TABLE (as described by Inglese J, Shamu CE and Guy RK. 2007)
SEQUENCE No. (e.g., 1, 2, 3, etc.); […] (e.g., Cells, Incubation, Reagent, etc.); VALUE and DESCRIPTION.
1; Cells; 5 uL; white, solid bottom 1536-well Greiner assay plate.
2; Compounds; 23 nL; Kalypsis pin tool (Wako USA) equipped with a 1536-well pin head to transfer to the assay plates.
3; Incubation; 48 hours; 37C incubation.
4; Reagent; 3 uL; CellTiter Glo (Promega).
5; Incubation; 5 min, room temperature
6; Detection; Luminescence, Viewlux PerkinElmer.
NOTES (numbers refer to Sequence numbers above)
1. Briefly, 5 ul of cell reagent was dispensed using a Multidrop Combi Dispenser. The NOMO1 and SEM cells were plated at 500 cells/well and the P12-Ichikawa line at 1000 cells/well.
2. After seeding the cells, 23 nL of MIPE 4.1 library compounds (in DMSO) were added to each plate using a Kalypsys 1536 Pintool dispenser. Bortezomib at final concentration of […] and DMSO were added to each plate as positive and negative controls respectively. For each screen, MIPE 4.1 compounds were added over an eleven-point concentration range […] in 3-fold dilutions.
3. Each plate was covered with a stainless steel gasketed lid to prevent evaporation and incubated for 48 hour at 37C, 95% relative humidity, and 5% CO2.
4-5. Three microliter CellTilter-GloTM luminescent substrate mix (Promega) reagent was added to the assay plate and incubated at room temperature for 5 min.
6. The luminescence signal was measured using a ViewLux (PerkinElmer) multiplate reader with a 2 second exposure time per plate. Data for each compound were normalized as percent viability such that measurements for DMSO and the empty well controls in each plate were defined as 100% and 0%, respectively.
Potency means the concentration at half of the fitted maximal effect.

SMILES	Potency
O=C1c2ccccc2-[n+]2ccc3c([nH]c4ccccc43)c21	5.9 µM (active)
Cc1ccnc2c1NC(=O)c1cccnc1N2C1CC1	2.09 µM (active)
C[C@H]1COc2c(N3CCN(C)CC3)c(F)cc3c(=O)c(C(=O)O)cn1c23	23.5 µM (active)
CC(C)OC(=O)C1=CN(C(=O)c2ccc(F)c(F)c2)CC(C)(C)c2c1[nH]c1ccccc21	inactive
Cc1cc(-c2nnc3n2CCCCC3)c(C)n1-c1ccccc1	inactive
CC1COC2(CCN(c3nc(=O)c4cc(C(F)(F)F)cc([N+](=O)[O-])c4s3)CC2)O1 (stereo not given)	inactive
CNS(=O)(=O)Cc1ccc2[nH]cc(CCN(C)C)c2c1	inactive
N#Cc1c(O)c2c(-c3ccc(-c4ccccc4O)cc3)csc2[nH]c1=O	inactive
O=[N+]([O-])c1cn2c(n1)OC[C@@H](OCc1ccc(OC(F)(F)F)cc1)C2	inactive
COc1ccc(COc2cc3oc(=O)c4cc(C(C)O)ccc4c3cc2OC)cc1 (stereo not given)	inactive
CC(C)C[C@H](NC(=O)[C@H](Cc1ccccc1)NC(=O)c1cnccn1)B(O)O	0.0469 µM (active)
COc1cc2c(NC3CCN(C(C)C)CC3)nc(C3CCCCC3)nc2cc1OCCCN1CCCC1	20.9 µM (active)
CCN1C[C@H](C)n2c(c(O)c3c(=O)n(Cc4ccc(F)c(Cl)c4)nc(C(=O)NC)c32)C1=O	16.6 µM (active)
CNC1[C@H](O)C(O[C@@H]2C(O)C(O[C@H]3O[C@H]([C@@H](C)NC)CC[C@H]3N)[C@@H](N)C[C@H]2N)OC[C@]1(C)O (stereo not given in full)	inactive
CO[C@H]1C[C@@H]2CC[C@@H](C)[C@@](O)(O2)C(=O)C(=O)N2CCCC[C@@H]2C(=O)O[C@H]([C@H](C)C[C@@H]2CC[C@H](OP(C)(C)=O)[C@H](OC)C2)CC(=O)[C@H](C)C=C(C)[C@@H](O)[C@@H](OC)C(=O)[C@H](C)C[C@H](C)C=CC=CC=C1C	inactive
CN(C)CCCN=c1c2ccccc2n(C)c2[nH]c(=O)n(C)c(=O)c12	20.9 µM (active)
Cc1cc(Nc2ncnc3ccc(-c4ccc(CNCCS(C)(=O)=O)o4)cc23)ccc1Oc1ccn2ncnc2c1	1.18 µM (active)
CCCCN1CCC(CNC(=O)c2c3n(c4ccccc24)CCCO3)CC1	inactive
CO[C@H]1C(=O)[C@]2(C)[C@@H](OC)C[C@H]3OC[C@@]3(OC(C)=O)[C@H]2[C@H](OC(=O)c2ccccc2)[C@]2(O)C[C@H](OC(=O)[C@H](O)[C@@H](NC(=O)OC(C)(C)C)c3ccccc3)C(C)=C1C2(C)C	0.0132 µM (active)
C=C(C)[C@@H]1CC[C@]2(C(=O)O)CC[C@]3(C)[C@H](CC[C@@H]4[C@@]5(C)CC[C@H](O)C(C)(C)[C@@H]5CC[C@]43C)[C@@H]12	inactive

SMILES	Potency
CC(=O)Nc1ccc([C@H](C)C(=O)Nc2ncc(C(C)C)s2)cc1	8.33 µM (active)
OC1CCC(Nc2ncc3nc(Nc4c(F)cc(F)cc4F)n([C@@H]4CCOC4)c3n2)CC1 (stereo not given in full)	inactive
COC(=O)[C@]12CCC(C)(C)C[C@@H]1[C@@H]1C(=O)C=C3[C@@]4(C)C=C(C#N)C(=O)C(C)(C)[C@@H]4CC[C@@]3(C)[C@]1(C)CC2	8.33 µM (active)
Cc1cccc(-c2[nH]ncc2-c2ccc3ncccc3n2)n1	18.7 µM (active)
Nc1ncnc2ccccc12	inactive
COc1cccc2c1C(=O)c1c(O)c3c(c(O)c1C2=O)C[C@@](O)(C(=O)CO)C[C@H]3O[C@H]1C[C@H](N)[C@H](O)[C@H](C)O1	2.96 µM (active)
CC(C)NCC(O)COc1ccc(COCCOC(C)C)cc1 (stereo not given)	inactive
COc1cc2c(Oc3ccc(NC(=O)C4(C(=O)Nc5ccc(F)cc5)CC4)cc3F)ccnc2cc1OCCCN1CCOCC1	5.9 µM (active)
C[C@]12C=CC(=O)N[C@@H]1CC[C@H]1[C@H]3CC[C@@H](C(=O)Nc4cc(C(F)(F)F)ccc4C(F)(F)F)[C@@]3(C)CC[C@@H]12	inactive
Cc1coc2c1C(=O)C(=O)c1c-2ccc2c1CCCC2(C)C	inactive
NC1CCC(Nc2nc(Nc3ccc(C(=O)N4CCCCC4)cc3)c3ncn(-c4cccc(F)c4)c3n2)CC1 (stereo not given)	inactive
CCC[C@@H](NC(=O)[C@@H]1[C@H]2CCC[C@@H]2CN1C(=O)[C@@H](NC(=O)[C@@H](NC(=O)c1cnccn1)C1CCCCC1)C(C)(C)C)C(=O)C(=O)NC1CC1	inactive
O=C(c1ccc(Nc2nccc(-c3cc4ccccc4s3)n2)cc1)N1CCC(N2CCCC2)CC1	26.4 µM (active)
CC(C)n1cnc2c(NCCCCCCNC(=O)OC(C)(C)C)nc(NCCO)nc21	inactive
Cc1ccc2c(c1)c1c(n2CCc2ccc(C)nc2)CCN(C)C1	inactive
Cc1ccccc1C(C(=O)NC1CCCCC1)N(C(=O)Cn1ccnc1C)c1cccc(F)c1 (stereo not given)	inactive
Cc1cc2c(cc1C1(c3ccc(C(=O)O)cn3)CC1)C(C)(C)CCC2(C)C	inactive
CC(C)c1ccc2oc3nc(N)c(C(=O)O)cc3c(=O)c2c1	inactive
CC1(C)Cc2c(sc(NC(=S)NC(=O)c3ccccc3)c2C(=O)O)CO1	inactive
CCn1c(-c2nonc2N)nc2c(C#CC(C)(C)O)ncc(OC[C@H]3CCCNC3)c21	inactive

Source: PubChem BioAssay (NCATS)
